The record followed here is publication PMC6602471.

Over roughly 1,300 sequences, “log fluorescence intensity” has its median near 8.9; the highest 2% begin near 13. The sample holds the highest values, similar sequences and a random draw of the others, so the mix is not that of the screen.

The target of the experiment is T1, ELK1 (Homo sapiens, UniProt P19419 1-428).
T1 sequence: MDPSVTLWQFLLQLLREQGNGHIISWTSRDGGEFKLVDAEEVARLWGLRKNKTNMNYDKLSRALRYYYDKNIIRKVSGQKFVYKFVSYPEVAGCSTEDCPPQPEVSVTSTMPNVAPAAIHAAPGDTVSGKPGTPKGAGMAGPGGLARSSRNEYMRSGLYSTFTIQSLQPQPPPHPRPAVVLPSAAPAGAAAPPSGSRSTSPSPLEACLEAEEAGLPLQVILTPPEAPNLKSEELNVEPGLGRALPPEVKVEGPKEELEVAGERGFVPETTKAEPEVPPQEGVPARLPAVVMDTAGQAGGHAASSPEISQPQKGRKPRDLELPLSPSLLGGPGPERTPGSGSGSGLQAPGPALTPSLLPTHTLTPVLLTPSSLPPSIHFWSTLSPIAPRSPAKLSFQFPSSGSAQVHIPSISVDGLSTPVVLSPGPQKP
Description: custom PBM; custom protein-binding microarray; buffer, salt, pH and temperature not stated; high values mean tight binding. The settings on record: dsDNA, one strand shown.
As to “CGGAAGTGTCGTAAACGTCGGATATCCGGTTCTGCTGTCTTGATTCGCTTGACGCTGCTG”, the binding signal is 12.5 log fluorescence intensity.
With “GGAAAAAGGCCCAGGGTAACACCGGAAGCGGGCTTAGTCTTGATTCGCTTGACGCTGCTG” the figure was 10.5 log fluorescence intensity.
With “TGTCGGGTAAGGGAATGTAGATCACGTGGATGAAAAGTCTTGATTCGCTTGACGCTGCTG” the figure was 8.97 log fluorescence intensity; with “CGGAAGTGTCGTAAACGTCGGATATCCGGTGCTTCTGTCTTGATTCGCTTGACGCTGCTG”, 12.5 log fluorescence intensity; with “CGGAAGTGTCGTAAACGTCGCATATCCGGTTCTTCTGTCTTGATTCGCTTGACGCTGCTG”, 11.6 log fluorescence intensity.
The value for “CGGAAGTGCCGTAAACGTCGGATATCCGGTTCTTCTGTCTTGATTCGCTTGACGCTGCTG” was 12.5 log fluorescence intensity; that for “GCTGCTGCGGTGCATACCCCACCGGATGTGACTCCGGTCTTGATTCGCTTGACGCTGCTG” was 10.3 log fluorescence intensity; that for “CGCAAGTGTCGTAAACGTCGGATATCCGGTTCTTCTGTCTTGATTCGCTTGACGCTGCTG” was 12.6 log fluorescence intensity.
As for “CACAATTTGTACAGTAATGTAGCACGCGTAACTCCTGTCTTGATTCGCTTGACGCTGCTG”, the binding signal was 8.91 log fluorescence intensity.
The value for “GATTAATTTCTGCCCTTATTCGCACGTGCCCTAACAGTCTTGATTCGCTTGACGCTGCTG” was 8.97 log fluorescence intensity; that for “CGGAAGTGTTGTAAACGTCGGATATCCGGTTCTTCTGTCTTGATTCGCTTGACGCTGCTG” was 12 log fluorescence intensity.
On to “CGGAAGTGTCGTAAACGTCGGTTATCCGGTTCTTCTGTCTTGATTCGCTTGACGCTGCTG”, for which the binding signal was 10.1 log fluorescence intensity.
The value for “CGGAAGTGTCATAAACGTCGGATATCCGGTTCTTCTGTCTTGATTCGCTTGACGCTGCTG” was 12.1 log fluorescence intensity.
With “TACTAACTTATATATGCGAATGCACATGAATAGACCGTCTTGATTCGCTTGACGCTGCTG” the figure was 8.93 log fluorescence intensity; with “TAAAGGGAAGACGGTTGTGGTAGTTCCGCGTATTAAGTCTTGATTCGCTTGACGCTGCTG”, 9.44 log fluorescence intensity.
The value for “TGGCGGGTAAGGGAATGTAGATCACGTGAATGAAAAGTCTTGATTCGCTTGACGCTGCTG” was 8.95 log fluorescence intensity.
On to “GTGTATAGGATCCCATCCAACACACGGGTTAAAATGGTCTTGATTCGCTTGACGCTGCTG”, for which the binding signal is 8.95 log fluorescence intensity.
As to “GGAAAAAGGCCCAGGGTAACACCGCAAGTGGGCTTAGTCTTGATTCGCTTGACGCTGCTG”, the binding signal is 8.91 log fluorescence intensity.
Regarding “GATTAATATCTGCCCTTATTCGCACGTGCCATAACAGTCTTGATTCGCTTGACGCTGCTG”, the binding signal was 8.95 log fluorescence intensity.
The value for “CGGAAGTGTCGTAAACGTCGGATATGCGGTTCTTCTGTCTTGATTCGCTTGACGCTGCTG” was 9.16 log fluorescence intensity.
With “CGGAAGTGTCGTAAACGTCGGATATCCGGTTATTCTGTCTTGATTCGCTTGACGCTGCTG” the figure was 12.5 log fluorescence intensity; with “GTGTATAGGATCCCATCCAACACACGTGTTACAATGGTCTTGATTCGCTTGACGCTGCTG”, 9.02 log fluorescence intensity; with “CACAATTTTTACAGTAATGTAGCACGCGGAACTCCTGTCTTGATTCGCTTGACGCTGCTG”, 8.97 log fluorescence intensity.
The value for “CGGAAGTGTCGTAAACGTCGGATATCCGGTTCTTCAGTCTTGATTCGCTTGACGCTGCTG” was 12.6 log fluorescence intensity.
Turning to “CGGAAGTGTCGTAAACGCCGGATATCCGGTTCTTCTGTCTTGATTCGCTTGACGCTGCTG”, the binding signal was 13.3 log fluorescence intensity.
With “CACAATTTTTACAGTAATGTAGCACGCGTAGCTCCTGTCTTGATTCGCTTGACGCTGCTG” the figure was 9.06 log fluorescence intensity; with “CCCAATTTTTACAGTAATGTAGCACGCGTAACTCCTGTCTTGATTCGCTTGACGCTGCTG”, 8.98 log fluorescence intensity; with “CGGAAGTGTCGTAAAAGTCGGATATCCGGTTCTTCTGTCTTGATTCGCTTGACGCTGCTG”, 12.5 log fluorescence intensity.
The value for “TACTGACTTCTATATGCGAATGCACATGAATAGACCGTCTTGATTCGCTTGACGCTGCTG” was 8.96 log fluorescence intensity; that for “CACAGTTTTTACAGTAATGTAGCACGCGTAACTCCTGTCTTGATTCGCTTGACGCTGCTG” was 8.91 log fluorescence intensity.
With “ATGGGACTTGACCCAACTCTGCCACGTGGGTCGTTTGTCTTGATTCGCTTGACGCTGCTG” the figure was 8.96 log fluorescence intensity.
Take “CAGCAGAGGACTTCTTCCCTGAAGCAATTGATAACCGTCTTGATTCGCTTGACGCTGCTG”: the binding signal is 8.97 log fluorescence intensity.
With “CGGAACTGTCGTAAACGTCGGATATCCGGTTCTTCTGTCTTGATTCGCTTGACGCTGCTG” the figure was 12.5 log fluorescence intensity; with “GGAAAAAGCCCCAGGGTAACACCGGAAGTGGGCTTAGTCTTGATTCGCTTGACGCTGCTG”, 10.8 log fluorescence intensity; with “TACTGATTTATATATGCGAATGCACATGAATAGACCGTCTTGATTCGCTTGACGCTGCTG”, 8.91 log fluorescence intensity.
With “CGGAAGTGTCGTAAACGTCAGATATCCGGTTCTTCTGTCTTGATTCGCTTGACGCTGCTG” the figure was 11.2 log fluorescence intensity; with “TGTCGGGTAAGGGAATGTAGATCACGTGAATGAAGAGTCTTGATTCGCTTGACGCTGCTG”, 9.1 log fluorescence intensity.
With “GGAAAAAGGCCCGGGGTAACACCGGAAGTGGGCTTAGTCTTGATTCGCTTGACGCTGCTG” the figure was 11.8 log fluorescence intensity; with “GGAAAAAGGCCCAGGGTAACTCCGGAAGTGGGCTTAGTCTTGATTCGCTTGACGCTGCTG”, 10.4 log fluorescence intensity.
With “TCCAGCTACCAGCTCCACCCACTTCAGGCCTTGTAGGTCTTGATTCGCTTGACGCTGCTG”, the binding signal is 8.99 log fluorescence intensity.
The value for “CGGAAGTATCGTAAACGTCGGATATCCGGTTCTTCTGTCTTGATTCGCTTGACGCTGCTG” was 12 log fluorescence intensity.
The value for “CGTAAGTGTCGTAAACGTCGGATATCCGGTTCTTCTGTCTTGATTCGCTTGACGCTGCTG” was 12.4 log fluorescence intensity; that for “CGGAAGCGTCGTAAACGTCGGATATCCGGTTCTTCTGTCTTGATTCGCTTGACGCTGCTG” was 12.5 log fluorescence intensity; that for “GGAAAAAGGCCCAGGGTAACACAGGAAGTGGGCTTAGTCTTGATTCGCTTGACGCTGCTG” was 9.55 log fluorescence intensity.
With “CGGAAGTGTCGTAAACCTCGGATATCCGGTTCTTCTGTCTTGATTCGCTTGACGCTGCTG” the figure was 12.2 log fluorescence intensity.
For the sequence “TGTCGGGTAAGGGAATGTAGATCACGTGAATGATAAGTCTTGATTCGCTTGACGCTGCTG”, the binding signal is 9.11 log fluorescence intensity.
With “GTGCATAGGATCCCATCCAACACACGTGTTAAAATGGTCTTGATTCGCTTGACGCTGCTG” the figure was 9 log fluorescence intensity.
“CTGGGACTTGATCCAACTCTGCCACGTGGGTCGTTTGTCTTGATTCGCTTGACGCTGCTG”: the binding signal was 8.95 log fluorescence intensity.
With “GTGTATAGGATCCCATCCAACACACCTGTTAAAATGGTCTTGATTCGCTTGACGCTGCTG” the figure was 8.91 log fluorescence intensity; with “TCCGGCTACCAGTTCCACCCACTTCAGGCCTTGTAGGTCTTGATTCGCTTGACGCTGCTG”, 9.18 log fluorescence intensity; with “CTGGGACTTGACCCAACTCTGCCGCGTGGGTCGTTTGTCTTGATTCGCTTGACGCTGCTG”, 8.91 log fluorescence intensity.
With “CACAATTTTTACAGTAATGTAGTACGCGTAACTCCTGTCTTGATTCGCTTGACGCTGCTG” the figure was 9.01 log fluorescence intensity.
The value for “TAGAGGGAAGACGGTTGTGGTAGTTCCGGGTATTAAGTCTTGATTCGCTTGACGCTGCTG” was 11.2 log fluorescence intensity; that for “TGTCGGGCAAGGGAATGTAGATCACGTGAATGAAAAGTCTTGATTCGCTTGACGCTGCTG” was 9.09 log fluorescence intensity.
In the case of “CGGAAGTGACGTAAACGTCGGATATCCGGTTCTTCTGTCTTGATTCGCTTGACGCTGCTG”, the binding signal is 12.3 log fluorescence intensity.
The value for “TAAAGGGAAGACGGTTGTGGTAGTTCCGGGAATTAAGTCTTGATTCGCTTGACGCTGCTG” was 11.2 log fluorescence intensity; that for “GTGTATAGGATCCCATCCAACACACGTGTTCAAATGGTCTTGATTCGCTTGACGCTGCTG” was 8.97 log fluorescence intensity; that for “CGGAAGTGTCGCAAACGTCGGATATCCGGTTCTTCTGTCTTGATTCGCTTGACGCTGCTG” was 12.5 log fluorescence intensity.
On to “CGGGGACTTGACCCAACTCTGCCACGTGGGTCGTTTGTCTTGATTCGCTTGACGCTGCTG”, for which the binding signal was 8.96 log fluorescence intensity.
In the case of “GATGAATTTCTGCCCTTATTCGCACGTGCCATAACAGTCTTGATTCGCTTGACGCTGCTG”, the binding signal was 8.9 log fluorescence intensity.
On to “TACTGACTTATATATGCGGATGCACATGAATAGACCGTCTTGATTCGCTTGACGCTGCTG”, for which the binding signal is 9.12 log fluorescence intensity.
With “TGTCGGGTAAGGGAATGTAGATCACGTGAATGACAAGTCTTGATTCGCTTGACGCTGCTG”, the binding signal is 8.94 log fluorescence intensity.
The value for “CGGATGTGTCGTAAACGTCGGATATCCGGTTCTTCTGTCTTGATTCGCTTGACGCTGCTG” was 12.2 log fluorescence intensity; that for “CTGGGACTTGACCCAACTCTGCCACGTGGGCCGTTTGTCTTGATTCGCTTGACGCTGCTG” was 9.05 log fluorescence intensity.
The value for “CTGGGACTTGACCCAACTCTGCCACGTGGGTCGTATGTCTTGATTCGCTTGACGCTGCTG” was 8.98 log fluorescence intensity.
The value for “TAAAGGGAAGACGGTCGTGGTAGTTCCGGGTATTAAGTCTTGATTCGCTTGACGCTGCTG” was 11.3 log fluorescence intensity.
Take “CGGAAGTGTCGTAAACGTCGGATATCCGGTTCTCCTGTCTTGATTCGCTTGACGCTGCTG”: the binding signal was 12.6 log fluorescence intensity.
The value for “TAAAGGGAAGATGGTTGTGGTAGTTCCGGGTATTAAGTCTTGATTCGCTTGACGCTGCTG” was 10.9 log fluorescence intensity; that for “GACTAATTTCTGCCCTTATTCGCACGTGCCATAACAGTCTTGATTCGCTTGACGCTGCTG” was 8.95 log fluorescence intensity.
For “TGTCGGGTAAGGGAATGTACATCACGTGAATGAAAAGTCTTGATTCGCTTGACGCTGCTG”, the binding signal was 8.92 log fluorescence intensity.
Turning to “CCGAAGTGTCGTAAACGTCGGATATCCGGTTCTTCTGTCTTGATTCGCTTGACGCTGCTG”, the binding signal is 12.6 log fluorescence intensity.
The value for “CGGAAGTGTCGTAAACGTCCGATATCCGGTTCTTCTGTCTTGATTCGCTTGACGCTGCTG” was 12.3 log fluorescence intensity; that for “TATTAATTTCTGCCCTTATTCGCACGTGCCATAACAGTCTTGATTCGCTTGACGCTGCTG” was 8.91 log fluorescence intensity.
With “TACTGACTTATATATCCGAATGCACATGAATAGACCGTCTTGATTCGCTTGACGCTGCTG” the figure was 9.23 log fluorescence intensity; with “CGGAAGTGTCGTAAACGTCGGATATCCGGTTCTTATGTCTTGATTCGCTTGACGCTGCTG”, 12.4 log fluorescence intensity.
With “TAAAGGGAAGACGGTTGTGGTAGGTCCGGGTATTAAGTCTTGATTCGCTTGACGCTGCTG” the figure was 8.98 log fluorescence intensity.
Turning to “CGGAAGTGTCGTAAACGTCGGATATCCGGTTCTTGTGTCTTGATTCGCTTGACGCTGCTG”, the binding signal is 12.6 log fluorescence intensity.
“GGAAAAAGGCCCCGGGTAACACCGGAAGTGGGCTTAGTCTTGATTCGCTTGACGCTGCTG”: the binding signal is 12.6 log fluorescence intensity.
The value for “TACTGACTTTTATATGCGAATGCACATGAATAGACCGTCTTGATTCGCTTGACGCTGCTG” was 8.97 log fluorescence intensity; that for “CGGAAGTGTCGTAAACGTGGGATATCCGGTTCTTCTGTCTTGATTCGCTTGACGCTGCTG” was 11.4 log fluorescence intensity.
The value for “CGGAAGTGTCGTAAAGGTCGGATATCCGGTTCTTCTGTCTTGATTCGCTTGACGCTGCTG” was 12.4 log fluorescence intensity.
